Results on 24 molecules are retold here after the supplement of paper PMC10037445.

Over roughly 2,900 compounds, “NF-kB SEAP reporter activity, fold change vs agonist alone” has its median near 0.99; the highest 2% begin near 2.6. What follows is part of a selection rich in the highest values, with near analogues and random picks from the rest.

Test [1] relates to RAW-Dual. The test is described as follows: NF-kB SEAP reporter activity, fold change vs agonist alone; higher = enhanced NF-kB activity. The note with it: library stock concentration (final ~1000-fold dilution): 10 mM. Summed up:
(§1)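 Supernatant from RAW-Dual macrophages was read after 20 hours for IRF by QuantiLuc luminescence and for NF-κB by QuantiBlue absorbance at 620 nm. The cells (50,000 cells/well in DMEM, 384-well plates, 37 °C, 5% CO2) had received 50 nL of library stock by pin tool and, 1 h later, a PRR agonist. Reporter activity is expressed relative to agonist-alone wells as fold change, and wells were flagged cytotoxic if IncuCyte confluency was under 70% of agonist controls in both mask sets.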

In test [2] the test system is RAW-Dual. The test is described as follows: NF-kB SEAP reporter activity, fold change vs agonist alone; cytotoxicity flag (confluency mask): not cytotoxic; higher = enhanced NF-kB activity. Summed up:
as §1

Test [3] deals with RAW-Dual. As to the kind of experiment: NF-kB SEAP reporter activity, fold change vs agonist alone; cytotoxicity flag (confluency mask): cytotoxic (confluency <70% of control); higher = enhanced NF-kB activity. Summed up:
as §1

Where [4] appears, read: cytotoxicity flag (confluency mask): not cytotoxic, agonist: Imiquimod (TLR7) […].
Where [5] appears, read: cytotoxicity flag (confluency mask): not cytotoxic, agonist: MPLA (TLR4) […].
Where [6] appears, read: agonist: ODN 1826 (TLR9) 0.5 ug/mL.
Where [7] appears, read: agonist: Pam2CSK4 (TLR2/6) 0.1 ug/mL.
[8] abbreviates: agonist: Pam3CSK4 (TLR2/1) 0.1 ug/mL.
Where [9] appears, read: cytotoxicity flag (confluency mask): cytotoxic (confluency <70% of control), agonist: Imiquimod (TLR7) […].
Where [10] appears, read: cytotoxicity flag (confluency mask): cytotoxic (confluency <70% of control), agonist: MPLA (TLR4) […].

Regarding `C=C1CC23CCC4C(C)(C(=O)O)CCCC4(C)C2CCC1C3` (configuration not stated), the “NF-kB SEAP reporter activity” value in test [1] (setting [4]) is 0.739; in test [1] (setting [5]), 0.753.
On to `C=C1CC23CCC4C(C)(C(=O)O)CCCC4(C)C2CCC1C3` (configuration not stated) (library stock concentration (final ~1000-fold dilution): 10 mM), for which the “NF-kB SEAP reporter activity” value is 0.821 in test [2] (agonist: LPS (TLR4) 0.1 ug/mL), 0.749 in test [2] (setting [6]), 0.65 in test [2] (setting [7]) and 0.646 in test [2] (setting [8]).
For `COc1ccc(CCCOC(Cn2ccnc2)c2ccc(OC)cc2)cc1.Cl` (configuration not stated), the “NF-kB SEAP reporter activity” value stood at 0.901 in test [1] (setting [4]) and 1.28 in test [1] (setting [5]).
As to `COc1ccc(CCCOC(Cn2ccnc2)c2ccc(OC)cc2)cc1.Cl` (configuration not stated) (library stock concentration (final ~1000-fold dilution): 10 mM), the “NF-kB SEAP reporter activity” value in test [2] (agonist: LPS (TLR4) 0.1 ug/mL) is 0.82; in test [2] (setting [6]) it was 0.588; in test [2] (setting [7]), 0.572; in test [2] (setting [8]), 0.84.
Turning to `Cl.Cn1cc(C(=O)Nc2ccc3c(c2)OCCO3)c2ccccc2c1=O` (library stock concentration (final ~1000-fold dilution): 10 mM), the “NF-kB SEAP reporter activity” value came out at 2.21 in test [2] (agonist: LPS (TLR4) 0.1 ug/mL), 1.48 in test [2] (setting [6]), 1.09 in test [2] (setting [7]) and 1.29 in test [2] (setting [8]).
As to `Cl.Cn1cc(C(=O)Nc2ccc3c(c2)OCCO3)c2ccccc2c1=O`, the “NF-kB SEAP reporter activity” value in test [1] (setting [4]) was determined as 1.2; in test [1] (setting [5]), 1.41.
The like results for `COc1cc(C(=O)O)ccc1NC(=O)C1NC(CC(C)(C)C)C(C#N)(c2ccc(Cl)cc2F)C1c1cccc(Cl)c1F` (configuration not stated) were, in that order, 0.74 and 0.697.
For the molecule `CC(C)(C)CC1NC(C(=O)NC2CCC(O)CC2)C(c2cccc(Cl)c2F)C12C(=O)Nc1cc(Cl)ccc12` (configuration not stated) (library stock concentration (final ~1000-fold dilution): 10 mM), the “NF-kB SEAP reporter activity” value in test [3] (agonist: LPS (TLR4) 0.1 ug/mL) is 3.05; in test [3] (setting [6]), 2.82; in test [3] (setting [7]), 0.884; in test [3] (setting [8]) it was 1.21.
Turning to `CC(C)(C)CC1NC(C(=O)NC2CCC(O)CC2)C(c2cccc(Cl)c2F)C12C(=O)Nc1cc(Cl)ccc12` (configuration not stated), the entries for the “NF-kB SEAP reporter activity” value in test [1] (setting [9]) and in test [1] (setting [10]) were 1.55 and 2.25, respectively.
For `COc1cc(C(=O)O)ccc1NC(=O)C1NC(CC(C)(C)C)C(C#N)(c2ccc(Cl)cc2F)C1c1cccc(Cl)c1F` (configuration not stated) (library stock concentration (final ~1000-fold dilution): 10 mM), the “NF-kB SEAP reporter activity” value in test [2] (agonist: LPS (TLR4) 0.1 ug/mL) is 0.272; in test [2] (setting [6]), 0.436; in test [2] (setting [7]) it was 0.145; in test [2] (setting [8]) it was 0.285.
Taken in the same sequence, the figures for `CC(=O)OC1(C(C)=O)CCC2C3C=C(Cl)C4=CC(=O)C5CC5C4(C)C3CCC21C` (configuration not stated) (library stock concentration (final ~1000-fold dilution): 10 mM) were 1.2, 1.01, 0.777 and 1.08.
Consider `CC(=O)OC1(C(C)=O)CCC2C3C=C(Cl)C4=CC(=O)C5CC5C4(C)C3CCC21C` (configuration not stated), for which the “NF-kB SEAP reporter activity” value was determined as 1.26 in test [1] (setting [4]) and 1.21 in test [1] (setting [5]).
Regarding `CC1CCC2C(C)C(OC(=O)CCC(=O)O)OC3OC4(C)CCC1C32OO4` (configuration not stated) (library stock concentration (final ~1000-fold dilution): 10 mM), the “NF-kB SEAP reporter activity” value in test [2] (agonist: LPS (TLR4) 0.1 ug/mL) is 5.12; in test [2] (setting [6]), 1.67; in test [2] (setting [7]), 1.02; in test [2] (setting [8]), 1.44.
The like results for `C[C@H]1[C@@H](O)O[C@@H]2OC3(C)CC[C@H]4[C@H](C)CC[C@@H]1[C@@]24OO3` (library stock concentration (final ~1000-fold dilution): 10 mM) were, in that order, 3.41, 1.13, 1.1 and 0.848.
Take `C[C@H]1[C@@H](O)O[C@@H]2OC3(C)CC[C@H]4[C@H](C)CC[C@@H]1[C@@]24OO3`: the “NF-kB SEAP reporter activity” value in test [1] (setting [4]) stood at 1.32; in test [1] (setting [5]) it was 1.97.
Taken in the same sequence, the figures for `CC1CCC2C(C)C(OC(=O)CCC(=O)O)OC3OC4(C)CCC1C32OO4` (configuration not stated) were 1.84 and 2.5.
`Nc1nonc1/C(=N\O)Nc1ccc(F)c(Cl)c1` (library stock concentration (final ~1000-fold dilution): 10 mM): the “NF-kB SEAP reporter activity” value was determined as 1.01 in test [2] (agonist: LPS (TLR4) 0.1 ug/mL), 0.882 in test [2] (setting [6]), 0.938 in test [2] (setting [7]) and 0.585 in test [2] (setting [8]).
On to `Nc1nonc1/C(=N\O)Nc1ccc(F)c(Cl)c1`, for which the figures for the “NF-kB SEAP reporter activity” value in test [1] (setting [4]) and in test [1] (setting [5]) were 0.904 and 0.933, respectively.
Consider `COc1ccc2cc1Oc1ccc(cc1)CC1c3c(cc4c(c3Oc3cc5c(cc3OC)CCN(C)C5C2)OCO4)CCN1C` (configuration not stated) (library stock concentration (final ~1000-fold dilution): 10 mM), for which the “NF-kB SEAP reporter activity” value in test [3] (agonist: LPS (TLR4) 0.1 ug/mL) came to 1.44; in test [3] (setting [6]), 0.251; in test [3] (setting [7]), 1.42; in test [3] (setting [8]) it was 1.01.
Consider `COc1ccc2cc1Oc1ccc(cc1)CC1c3c(cc4c(c3Oc3cc5c(cc3OC)CCN(C)C5C2)OCO4)CCN1C` (configuration not stated), for which the “NF-kB SEAP reporter activity” value in test [1] (setting [9]) is 1.58; in test [1] (setting [10]) it was 2.32.
Turning to `CN1CCN(Cc2ccc(NC(=O)Nc3ccc(Oc4ccnc(N)n4)cc3)cc2C(F)(F)F)CC1` (library stock concentration (final ~1000-fold dilution): 10 mM), the “NF-kB SEAP reporter activity” value in test [3] (agonist: LPS (TLR4) 0.1 ug/mL) worked out at 0.293; in test [3] (setting [6]), 0.197; in test [3] (setting [7]), 0.0678; in test [3] (setting [8]) it was 0.129.
With `CN1CCN(Cc2ccc(NC(=O)Nc3ccc(Oc4ccnc(N)n4)cc3)cc2C(F)(F)F)CC1`, the “NF-kB SEAP reporter activity” value worked out at 0.146 in test [1] (setting [9]) and 0.248 in test [1] (setting [10]).
Taken in the same sequence, the figures for `OC1C=C2CCN3Cc4cc5c(cc4C(C1O)C23)OCO5` (configuration not stated) were 2.07 and 1.61.
On to `OC1C=C2CCN3Cc4cc5c(cc4C(C1O)C23)OCO5` (configuration not stated) (library stock concentration (final ~1000-fold dilution): 10 mM), for which the “NF-kB SEAP reporter activity” value in test [3] (agonist: LPS (TLR4) 0.1 ug/mL) was found to be 1.54; in test [3] (setting [6]), 1.05; in test [3] (setting [7]), 0.33; in test [3] (setting [8]), 0.552.
